Assay results published in PubChem BioAssay (NCI).
This is part of a sample that, as a whole, favours compounds with a hit. Of some 83,000 tested, about 20% had one in any assay.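 How to read the values: 0–100, growth inhibition (40 = 60% inhibited); 0, no net growth; -100 to 0, cell death (-40 = 40% of starting cells died; -100 = all dead).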 Unmarked numbers belong to inactive results. Active and inactive are the calls of the source.

What follows are compounds tested on EKVX NSCLC (assay: NCI-60 one-dose screen, 48 h (100 = growth as untreated, 0 = no growth, -100 = all killed)). Conditions: 10 µM unless noted.
Description: Growth inhibition of the EKVX human Non-Small Cell Lung tumor cell line is measured as a screen for anti-cancer activity. Cells are grown in 96 well plates and exposed to the test compound for 48 hours. Compounds are tested at a single concentration, which is 10^-5 M for most compounds. The reported endpoint is percent growth (GI% or GIPRCNT), where numbers from 0 - 100% represent growth inhibition, and numbers from -100% - 0 represent cell death. For example, a value of 40 represents 60% growth inhibition. A value of 0 means no net growth occurred over the course of the experiment. A value of -40 indicates 40% of cells at the beginning of the experiment died by the end of the experiment. A value of -100 means all cells are dead at the end of the experiment.
NCI-60 Human Tumor Cell Lines Screen was performed using the standard one-dose NCI protocol, which is described in more detail at https://dtp.cancer.gov/discovery_development/nci-60/default.htm.
Compounds with GIPRCNT values below 10 were considered active. Activity score was based on GIPRCNT using the following formula: […]
Score is 0 for GIPRCNT values of 100 or above, 50 for GIPRCNT values of 0, and 100 for GIPRCNT values of -100.

Structure (SMILES) | growth
CCCCC(O)Cn1ncc(C(=O)OCC)c1NC(=O)NCc1ccccc1C(F)(F)F (stereo not given) | 101%
Cc1ccc(C)c2c1sc1nc3nc4sc5ccccc5n4c(=N)c3c(=O)n12 | 95.7%
CC1SC(c2ccc(Cl)cc2)N(CCc2cccs2)C1=O (stereo not given) | -12.5% (active)
COC(=O)c1c2c(c(C)[n+]([O-])c1C)C(=O)C(NCc1ccc(O)cc1)=CC2=O | -34.5% (active)
CCCCC/C=C\C/C=C/CCCCCCCCNC(=O)Nc1ccc([N+](=O)[O-])cc1 | 79.1%
Cc1cc(=O)c2c(C)ccc(C)c2[nH]1 | 102%
COc1cc(/C=C2\C(=O)N(c3c(Cl)cccc3Cl)c3ccccc32)cc(OC)c1O | 79.8%
Cc1nn(CC(=O)O)c2c1C(=O)CC(C)(C)C2 | 105%
CN1CCN(C(=O)OCCOCCOC(=O)N2CCN(C)CC2)CC1 | 100%
c1ccc2c(c1)oc1cc3c(cc12)nnc1cccn13 | 80.9%
O=C1/C(=C/c2ccccc2F)CNC/C1=C\c1ccccc1F | 22.4%
CC(=O)c1cc(C)c(OC(=O)c2ccccc2)c(C)c1 | 96.5%
COC(=O)c1c2c(c(C)[n+]([O-])c1C)C(=O)C=C(NCc1ccc(F)c(Cl)c1)C2=O | -63.3% (active)
O=C1NC(=S)S/C1=C\c1cccc([N+](=O)[O-])c1 | 90.4%
NS(=O)(=O)c1ccc(C(=O)N/N=C(\CS(=O)(=O)c2ccccc2)c2cc3cc(Br)ccc3o2)cc1 | 103%
Nc1cccc2c(=S)c3ccccc3[nH]c12 | 93.6%
Cc1cccc2c(=O)c3c(sc12)c(NCCNCCO)nc1ccccc13 | 41.6%
CCOC(=O)c1cnn(CC(O)c2ccc(F)cc2)c1NC(=O)Nc1ccccc1F (stereo not given) | 101%
Cn1c(=O)c2c(-c3ccccc3F)n(-c3ccc4c(c3)OCO4)cc2n(C)c1=O | 87.6%
O=S(=O)(OCCO)c1ccccc1 | 103%

Structure (SMILES) | growth
Nc1nc(N)c(C=Nc2ccc(Br)cc2)c(Nc2ccc(Br)cc2)n1 | 86.4%
Cn1cc(C(=O)NCCC(=N)N)cc1NC(=O)CN=C(N)N | 103%
COc1cc(-c2nc(Nc3nc4ccccc4[nH]3)nc(N)c2C#N)cc(OC)c1OC | 74.5%
COc1cc(-c2nc(SC(C)C)nc(Nc3cccc(C)c3)c2C#N)cc(OC)c1OC | 109%
CCCN(CCC)c1ccc(/C=C/c2ccc3cc(OCC)ccc3n2)cc1 | 86.3%
COc1cc(OCc2cccc(-c3ccc(C(O)c4nccs4)cc3)c2C)cc(OC)c1C=O (stereo not given) | 43%
FC(F)(F)c1ccc2c(c1)n1cnnc1c1nncn21 | 94.4%
CCOc1ccc(/C=N\N2CCCCCC2)cc1OCC | 76.8%
COc1ccc(/C=N\N2CCOCC2)cc1OC1CCCC1 | 89.4%
COc1cc(C2C3=C(COC3=O)N(CCO)c3cc4c(cc32)OCO4)cc(OC)c1O (stereo not given) | 57.2%
COC(=O)CCC(=O)c1ccccc1 | 89.7%
Clc1ccc(Nc2nc(Nc3ccccc3)nc(Nc3ccc(-c4cc(-c5ccc(Cl)cc5)on4)cc3)n2)cc1 | 69.5%
Fc1c[c-]c(-c2ccccn2)c(F)c1.Fc1c[c-]c(-c2ccccn2)c(F)c1.[Cl][Pt+].[Cl][Pt+].c1ccc([PH+](C[PH+](c2ccccc2)c2ccccc2)c2ccccc2)cc1 | 12.4%
COc1cccc(C2CC(=O)Nc3cc4c(cc32)CCC4)c1OC (stereo not given) | 72.5%
COc1ccc(/C=N/OCC(O)CNCc2ccccc2)cc1OC1CCCC1 (stereo not given) | 93.1%
O=[N+]([O-])c1ccc(C=C2C(Cl)=C(Cl)C(Cl)=C2Cl)cc1 | 91.6%
COc1ccc(/C=C2\SC(=O)N(CN3CCN(c4cc5c(cc4F)c(=O)c(C(=O)O)cn5C4CC4)CC3)C2=O)cc1 | 97.4%
N#Cc1c(-c2cccc(F)c2)cc(-c2ccc(Br)s2)[nH]c1=O | 89.3%
CCOC(=O)c1cn2c3c(cc(F)cc3c1=O)C(CC)c1ccccc1C2 (stereo not given) | 99.7%
Cc1ccc(N(CSc2ccc(Cl)cc2)CSc2ccc(Cl)cc2)cc1 | 17.4%
